# A selection follows.
# aSyn 5UTR act – Activators via SNCA 5'UTR binding, MLPCN; alpha-synuclein 5'UTR reporter, activators screen; activity score, % (tested at 7.5 µM), hits read low; actives 7.1% (n = 300,000); in the data active means activity score below about -60%
# The depositor's hits bear a star.
SMILES,aSyn 5UTR act
c1ccc2c(Nc3nc4c(s3)CCCC4)cccc2c1,-157.0*
CCNC(=S)NNC(=O)c1cc(-c2cccc(C)c2)nc2ccccc12,-115.6*
O=C(c1ccc(F)cc1)c1ccc(-c2ccc(F)cc2)nc1,-140.5*
Cc1ccc(SCc2cc(=O)n3ccsc3n2)c(C)c1,-78.9*
Cc1ccc(NC(=O)C2=NNC(=O)CC2)cc1F,-74.9*
Cc1c(/C=N\NC(=O)C2COc3ccccc3O2)c2ccccc2n1C (stereo not given),102.0
Cn1c(-c2ccc(CN3CCCCC3)o2)nc2ccccc21,-89.3*
O=C(O)c1cc(N/N=C/c2c(O)ccc3ccccc23)ccc1Cl,-65.9*
CCOC(=O)c1sc(NC(=O)c2ccc(Br)o2)cc1C,-236.2*
COc1ccc(OCc2cc(C(=O)N3CCCC(O)C3)no2)c2ccccc12 (stereo not given),-104.5*
CC1CCC(NC(=O)Cn2cc3c(n2)CCCC3)CC1 (stereo not given),-156.6*
Cc1onc(-c2c(F)cccc2Cl)c1C(=O)O/N=C(\N)c1ccc([N+](=O)[O-])o1,-80.0*
CCCCCCCC(=O)Oc1ccc(C(=O)Nc2cc(C)on2)cc1,-93.3*
O=C1c2ccccc2S(=O)(=O)N1CC1CC(c2ccc(Cl)cc2)=NO1 (stereo not given),-197.4*
O=C(Nc1nc2ccccc2s1)c1ccc([N+](=O)[O-])o1,-173.0*
CN(C)c1ccc(/C=C/c2nc3ccccc3s2)cc1,81.1
CCCCc1ccc(Nc2ncccc2C#N)cc1,-86.6*
CCc1ccc(/C(C)=N\Nc2ccc([N+](=O)[O-])cc2)cc1,-137.3*
N#Cc1ccsc1NC(=O)CCc1ccccc1,-80.7*
Cc1cc(NC(=O)C(=O)c2cn(C)c3ccccc23)no1,-71.7*
CN(C)c1ccc(/C=N/NC(=O)c2ccco2)cc1,-77.6*
CCCCc1nc2cc(C(=O)NC(C)c3cnn(C)c3)ccc2o1 (stereo not given),-77.4*
Cc1ccc(O)c(-c2cc(-c3cccc(F)c3)n[nH]2)c1,-96.2*
Cc1ccc(O)c(-c2cc(-c3ccccc3F)[nH]n2)c1,-114.7*
O=C(NCC1CC1(Cl)Cl)Nc1ccc(Cl)c(Cl)c1 (stereo not given),-155.7*
SMILES,aSyn 5UTR act
C/C(N)=C(/C#N)C(=O)CSc1ccc2c(c1)OCCO2,-125.3*
COc1ccc(NC(=O)c2coc3ccccc23)cc1OC,-122.0*
CCOC(=O)C1=NN(c2ccc(Cl)cc2)C(=O)C1,-144.0*
COC(=O)c1sc(NC(=S)NC(=O)c2ccccc2C)nc1C,-92.7*
O=C(NC1CCCCC1)c1ccc2c(c1)OCCO2,-82.4*
Cc1ccc(-c2nn(-c3ccccc3)cc2/C=N/NS(=O)(=O)c2ccccc2)cc1,-76.0*
Clc1ccc(-c2cn3nc4c(nc3n2)CCCC4)cc1,88.2
CCn1nnc(NC(=O)c2ccc(-c3ccc(Cl)cc3)o2)n1,-63.9*
COc1cc(CNc2ccc3[nH]c(=O)[nH]c3c2)ccc1OCc1ccc(Cl)cc1,-171.0*
COc1ccc(-c2csc(N(C)C(=O)c3cccs3)n2)cc1,-125.7*
O=C(Nc1ccc(F)cc1)c1sc(Cl)nc1-c1ccccc1,-72.9*
COCCn1c(C)cc(C(=O)COC(=O)c2cccc(O)c2)c1C,67.4
Cc1nc2oc3ccc(F)cc3c(=O)c2cc1C(=O)NC(C)(C)C,-75.8*
Cc1cc(C)c(C(=O)CN2C(=O)NC3(CCCCC3)C2=O)cc1C,-73.2*
O=c1cc(-c2cccc(Cl)c2)oc2cccc(O)c12,-123.6*
CC(C)S(=O)(=O)c1csc(C(=O)Nc2ccc(F)cc2)c1N,-100.0*
COC(=O)c1sccc1NC(=O)COc1ccc(Cl)cc1Cl,-161.7*
S=C(Nc1ccc2nsnc2c1)N1CCCCCC1,-148.2*
Cc1ccccc1-c1cc2nc(C)c(C)c(=O)n2[nH]1,-100.8*
Cc1ccc(C(=O)Nc2cccc(C(F)(F)F)c2)cc1NC(=O)c1nccnc1N,78.5
COc1c(C(=O)NNC(=O)c2ccccc2Cl)csc1Br,-85.5*
O=C(C[n+]1cn(C(F)F)c2ccccc21)c1ccc(OC(F)F)cc1,-128.5*
CSc1cccc(NC(=O)c2c(Cl)cnn2C)c1,-89.0*
CNc1nc(-c2ccc3c(c2)CCN3C(=O)c2cccc(F)c2)cs1,-427.2*
CC/C(C)=N/Nc1nc(-c2cc3cccc(OC)c3oc2=O)cs1,-108.3*
SMILES,aSyn 5UTR act
O=C(Nc1ccc(N2CCCC2)cc1)c1cccc(F)c1,-202.7*
O=C(Nc1ccc(N2CCOCC2)cc1)c1cnccn1,66.6
COCC1CCCCN1C(=O)c1ccc2oc(CCCc3ccccc3)nc2c1 (stereo not given),-85.9*
O=C1NC(c2ccc(Br)cc2)Nc2sc3c(c21)CCC3 (stereo not given),-96.2*
Cc1ccc(S(=O)(=O)Nc2ccccc2CNc2ccccn2)cc1,-75.4*
Oc1ccc(F)cc1-c1cc(-c2ccc3c(c2)OCCO3)n[nH]1,-151.5*
CCN(C(=O)CSc1nnc(Cn2nnc3ccccc32)o1)c1nc(-c2ccccc2)cs1,-105.0*
Cc1cccc(Cc2nnc(CCC(=O)N(CC3CC3)CC3CCCO3)o2)c1 (stereo not given),-111.9*
COC(=O)c1ccsc1NC(=O)CCc1ccccc1,-109.1*

# Compound activity: PubChem, Broad Institute
